Data reported in PubChem BioAssay (NCI).
The panel holds about 79,000 compounds, 15% with a hit somewhere; the sample as a whole holds those more often. Values without a mark were called inactive. Activity calls are given as the source filed them. Cut-off read from the data, not from the text of the source: active = growth inhibition above about 70%; inactive = the rest.

Key:
[1] = NCI Yeast Anticancer Drug Screen. Data for the rad52 strain (AID 147);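 note: 0% = growth of vehicle-treated control cultures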; conditions: S. cerevisiae rad52 mutant growth inhibition, active compounds read high
Summary of the method: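 Read-out: growth inhibition versus vehicle-treated controls. Cells were a DNA repair-deficient yeast strain treated with compounds.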

[2] = NCI Yeast Anticancer Drug Screen. Data for the wt1 strain (AID 149);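 note: 0% = growth of vehicle-treated wt1 cultures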; conditions: S. cerevisiae wt1 strain (SPY 50644) growth inhibition, active compounds read high
Summary of the method: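 Readout: yeast growth inhibition, normalised to vehicle controls, in the wt1 strain exposed to test compounds.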

[3] = NCI Yeast Anticancer Drug Screen. Data for the rad50EPP+ strain (AID 151);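 note: 0% = growth of vehicle-treated control cultures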; conditions: S. cerevisiae rad50 mutant strain, active compounds read high
Summary of the method: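 Growth inhibition read against vehicle controls in rad50EPP+ yeast, a strain altered in DNA damage repair, after compound exposure.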

[4] = NCI Yeast Anticancer Drug Screen. Data for the mgt1 strain (AID 153); conditions: S. cerevisiae mgt1 mutant growth inhibition, active compounds read high
Summary of the method: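 mgt1 yeast grown with test compound; read-out is growth inhibition versus vehicle-treated cultures.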

[5] = NCI Yeast Anticancer Drug Screen. Data for the rad50 strain (AID 155);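 note: 0% = growth of vehicle-only cultures of the same strain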; conditions: S. cerevisiae rad50 strain growth inhibition, active compounds read high
Summary of the method: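 Compounds were tested on a yeast strain with an engineered DNA damage repair alteration; the reported value is growth inhibition normalised to vehicle treatment.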

[6] = NCI Yeast Anticancer Drug Screen. Data for the mec2-1 strain (AID 157); conditions: S. cerevisiae mec2-1 strain, active compounds read high
Summary of the method: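 Yeast mec2-1 mutant treated with compound. Readout: growth inhibition vs vehicle controls.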

[7] = NCI Yeast Anticancer Drug Screen. Data for the rad14 strain (AID 159);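 note: 0% = growth of vehicle-treated control cultures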; conditions: S. cerevisiae rad14 strain growth inhibition, active compounds read high
Summary of the method: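 Compound-treated yeast with a defined DNA-repair lesion; growth inhibition normalised to vehicle-treated cultures.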

[8] = NCI Yeast Anticancer Drug Screen. Data for the sgs1 mgt1 strain (AID 161);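 note: 0% = growth of cultures given vehicle only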; conditions: S. cerevisiae sgs1 mgt1 strain, active compounds read high
Summary of the method: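 Genetically altered yeast, compound exposure, growth inhibition relative to vehicle.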

[9] = NCI Yeast Anticancer Drug Screen. Data for the cln2 rad14 strain (AID 165);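 note: 0% = growth equal to vehicle treated cultures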; conditions: S. cerevisiae cln2 rad14 strain, active compounds read high
Summary of the method: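 cln2 rad14 yeast strain; compound exposure; growth inhibition read vs vehicle controls.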

[10] = NCI Yeast Anticancer Drug Screen. Data for the bub3 strain (AID 167); conditions: S. cerevisiae bub3 mutant strain, active compounds read high
Summary of the method: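 Growth of a checkpoint-deficient yeast mutant is measured after compound exposure. Values represent inhibition relative to vehicle.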

[11] = NCI Yeast Anticancer Drug Screen. Data for the wt2 strain (AID 169);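 note: 0% = growth of vehicle-treated yeast cultures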; conditions: S. cerevisiae wt2 strain growth inhibition, active compounds read high
Summary of the method: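 Read-out: growth inhibition versus vehicle-treated control cultures after compound exposure of the yeast strain.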

[12] = NCI Yeast Anticancer Drug Screen. Data for the mlh1 strain (AID 171);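 note: 0% = growth of vehicle-treated control cultures of the same strain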; conditions: S. cerevisiae mlh1 strain growth inhibition, active compounds read high
Summary of the method: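 Read-out: growth inhibition versus vehicle controls. Strain: engineered yeast with a defined DNA repair or cell cycle defect, compound-treated.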

[13] = NCI Yeast Anticancer Drug Screen. Data for the sgs1 strain (AID 173);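 note: 0% = growth of vehicle-only control cultures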; conditions: S. cerevisiae sgs1 mutant, active compounds read high
Summary of the method: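 Read-out: yeast growth inhibition relative to vehicle controls, following compound exposure of a strain with a defined DNA repair/cell cycle alteration.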

[14] = NCI Yeast Anticancer Drug Screen. Data for the mlh1 rad18 strain (AID 175); conditions: S. cerevisiae mlh1 rad18 strain growth inhibition, active compounds read high
Summary of the method: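 Yeast w/ defined DNA-repair lesions; compound exposure; growth vs vehicle controls → % inhibition.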

[15] = NCI Yeast Anticancer Drug Screen. Data for the rad18 strain (AID 177); conditions: S. cerevisiae rad18 mutant growth inhibition, active compounds read high
Summary of the method: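 Readout: growth inhibition vs vehicle controls. Cells: genetically altered yeast strain, DNA repair defect.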

[16] = at 5.0 µM (retest, dose inferred, filed as 0.5)
[17] = at 50.0 µM (retest, dose inferred, filed as 5.0)

SMILES: Cc1nc(-c2cc3cc([N+](=O)[O-])ccc3oc2=O)cs1
- growth inhibition ([1]; at 1.2 µM): 13%
- growth inhibition ([1]; at 3.7 µM): 39%
- growth inhibition ([1]; at 11.0 µM): 47%
- growth inhibition ([1]; at 33.0 µM): 65%
- growth inhibition ([1]; at 100.0 µM): 97% (active)
- growth inhibition ([2]; at 1.2 µM): -5%
- growth inhibition ([2]; at 3.7 µM): 5%
- growth inhibition ([2]; at 11.0 µM): 11%
- growth inhibition ([2]; at 33.0 µM): 25%
- growth inhibition ([2]; at 100.0 µM): 92% (active)
- growth inhibition ([3]; at 1.2 µM): -7%
- growth inhibition ([3]; at 3.7 µM): 26%
- growth inhibition ([3]; at 11.0 µM): 57%
- growth inhibition ([3]; at 33.0 µM): 81% (active)
- growth inhibition ([3]; at 100.0 µM): 99% (active)
- growth inhibition ([4]; at 1.2 µM): -1%
- growth inhibition ([4]; at 3.7 µM): 6%
- growth inhibition ([4]; at 11.0 µM): 5%
- growth inhibition ([4]; at 33.0 µM): 25%
- growth inhibition ([4]; at 100.0 µM): 89% (active)
- growth inhibition ([5]; at 1.2 µM): 20%
- growth inhibition ([5]; at 3.7 µM): 17%
- growth inhibition [5, 16]: 17%
- growth inhibition ([5]; at 11.0 µM): 23%
- growth inhibition ([5]; at 33.0 µM): 42%
- growth inhibition [5, 17]: 84% (active)
- growth inhibition ([5]; at 50.0 µM): 89.9% (active)
- growth inhibition ([5]; at 100.0 µM): 94% (active)
- growth inhibition ([6]; at 1.2 µM): -15%
- growth inhibition ([6]; at 3.7 µM): -3%
- growth inhibition [6, 16]: 18%
- growth inhibition ([6]; at 11.0 µM): 3%
- growth inhibition ([6]; at 33.0 µM): 16%
- growth inhibition [6, 17]: 100% (active)
- growth inhibition ([6]; at 50.0 µM): 94.2% (active)
- growth inhibition ([6]; at 100.0 µM): 94% (active)
- growth inhibition ([7]; at 1.2 µM): -1%
- growth inhibition ([7]; at 3.7 µM): 6%
- growth inhibition ([7]; at 11.0 µM): 13%
- growth inhibition ([7]; at 33.0 µM): 25%
- growth inhibition ([7]; at 100.0 µM): 96% (active)
- growth inhibition [8, 16]: 13%
- growth inhibition [8, 17]: 46%
- growth inhibition ([8]; at 50.0 µM): 89.3% (active)
- growth inhibition [9, 16]: 2%
- growth inhibition [9, 17]: 13%
- growth inhibition ([9]; at 50.0 µM): 59.4%
- growth inhibition ([10]; at 1.2 µM): -15%
- growth inhibition ([10]; at 3.7 µM): -2%
- growth inhibition [10, 16]: -15%
- growth inhibition ([10]; at 11.0 µM): -1%
- growth inhibition ([10]; at 33.0 µM): 3%
- growth inhibition [10, 17]: 60%
- growth inhibition ([10]; at 50.0 µM): 89.4% (active)
- growth inhibition ([10]; at 100.0 µM): 92% (active)
- growth inhibition ([11]; at 1.2 µM): -42%
- growth inhibition ([11]; at 3.7 µM): -24%
- growth inhibition ([11]; at 11.0 µM): -11%
- growth inhibition ([11]; at 33.0 µM): 28%
- growth inhibition ([11]; at 100.0 µM): 99% (active)
- growth inhibition ([12]; at 1.2 µM): -2%
- growth inhibition ([12]; at 3.7 µM): -12%
- growth inhibition ([12]; at 11.0 µM): 10%
- growth inhibition ([12]; at 33.0 µM): 34%
- growth inhibition ([12]; at 100.0 µM): 98% (active)
- growth inhibition ([13]; at 1.2 µM): 5%
- growth inhibition ([13]; at 3.7 µM): 31%
- growth inhibition ([13]; at 11.0 µM): 42%
- growth inhibition ([13]; at 33.0 µM): 62%
- growth inhibition ([13]; at 100.0 µM): 99% (active)
- growth inhibition [14, 16]: 16%
- growth inhibition [14, 17]: 91% (active)
- growth inhibition ([14]; at 50.0 µM): 14.9%
- growth inhibition ([15]; at 1.2 µM): 1%
- growth inhibition ([15]; at 3.7 µM): 2%
- growth inhibition ([15]; at 11.0 µM): 7%
- growth inhibition ([15]; at 33.0 µM): 34%
- growth inhibition ([15]; at 100.0 µM): 94% (active)
